# Assay results reported in PubChem BioAssay (NCI).
# Compounds without any hit were thinned out: in the full panel of roughly 79,000, 15% have a hit. Unmarked numbers belong to inactive results. Calls of active or inactive are those of the source. No stated cut-off is given here; in the data, active means growth inhibition above about 70%; inactive means the rest.
# What was measured:
# [1] = NCI Yeast Anticancer Drug Screen. Data for the rad50 strain (AID 155);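 further: 0% = growth of vehicle-only cultures of the same strain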; details: S. cerevisiae rad50 strain growth inhibition, stronger effect = higher value
# How it was run: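 Growth of the mutant yeast was measured after compound exposure and referenced to vehicle-treated cultures.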
# [2] = NCI Yeast Anticancer Drug Screen. Data for the mec2-1 strain (AID 157); details: S. cerevisiae mec2-1 strain, stronger effect = higher value
# How it was run: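 mec2-1 yeast strain, carrying an alteration in DNA damage repair or cell cycle control, was exposed to compounds; growth inhibition was measured relative to vehicle-treated controls.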
# [3] = NCI Yeast Anticancer Drug Screen. Data for the sgs1 mgt1 strain (AID 161);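 further: 0% = growth of cultures given vehicle only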; details: S. cerevisiae sgs1 mgt1 strain, stronger effect = higher value
# How it was run: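 This yeast growth screen uses a strain with defined DNA-repair lesions; compound-treated growth is compared with vehicle-treated growth.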
# [4] = NCI Yeast Anticancer Drug Screen. Data for the cln2 rad14 strain (AID 165);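 further: 0% = growth equal to vehicle treated cultures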; details: S. cerevisiae cln2 rad14 strain, stronger effect = higher value
# How it was run: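 Yeast carrying cln2 and rad14 alterations (cell cycle control and DNA damage repair) were exposed to compounds. Growth inhibition was measured against vehicle-treated controls.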
# [5] = NCI Yeast Anticancer Drug Screen. Data for the bub3 strain (AID 167); details: S. cerevisiae bub3 mutant strain, stronger effect = higher value
# How it was run: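 Whole-cell yeast assay. The mutant strain was incubated with compounds, and growth inhibition was determined by comparison with vehicle-treated cells.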
# [6] = NCI Yeast Anticancer Drug Screen. Data for the mlh1 rad18 strain (AID 175); details: S. cerevisiae mlh1 rad18 strain growth inhibition, stronger effect = higher value
# How it was run: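 Growth inhibition of the yeast strain was measured after compound exposure and expressed relative to vehicle-treated controls. The strain carries defined defects in DNA damage repair.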
# [7] = at 5.0 µM (retest, dose inferred, filed as 0.5)
# [8] = at 50.0 µM (retest, dose inferred, filed as 5.0)
Compound,"growth inhibition [1, 7]","growth inhibition [1, 8]",growth inhibition ([1]; at 50.0 µM),"growth inhibition [2, 7]","growth inhibition [2, 8]",growth inhibition ([2]; at 50.0 µM),"growth inhibition [3, 7]","growth inhibition [3, 8]",growth inhibition ([3]; at 50.0 µM),"growth inhibition [4, 7]","growth inhibition [4, 8]",growth inhibition ([4]; at 50.0 µM),"growth inhibition [5, 7]","growth inhibition [5, 8]",growth inhibition ([5]; at 50.0 µM),"growth inhibition [6, 7]","growth inhibition [6, 8]",growth inhibition ([6]; at 50.0 µM)
O=c1oc2cc(O)ccc2c(O)c1C(c1ccc(/C=C/c2ccccc2)cc1)c1c(O)c2ccc(O)cc2oc1=O,43%,98% (active),89% (active),19%,99% (active),91.8% (active),-20%,97% (active),89.8% (active),14%,98% (active),90.7% (active),15%,42%,86% (active),8%,99% (active),92.5% (active)
[Cl][Hg][c]1ccc(Cl)s1,99% (active),99% (active),99.2% (active),100% (active),99% (active),99.2% (active),100% (active),100% (active),99% (active),99% (active),99% (active),99% (active),100% (active),100% (active),99.3% (active),99% (active),99% (active),98.6% (active)
O=c1cccc(C2CC(CO)C3CCCCN3C2)[nH]1 (configuration not stated),1%,-1%,69.3%,1%,-2%,91.8% (active),2%,1%,57.5%,-8%,-12%,37.3%,3%,2%,53.2%,-2%,-3%,-50.8%
ClCCN(CCCl)CCN1c2ccc3ccccc3c2Sc2ccc3ccccc3c21,-3%,2%,32.7%,0%,37%,16.5%,-13%,61%,85% (active),2%,1%,-19.2%,1%,79% (active),20.8%,-1%,53%,67.9%
[O-][n+]1ccccc1S,99% (active),99% (active),99.4% (active),100% (active),100% (active),99.7% (active),100% (active),99% (active),99.7% (active),99% (active),99% (active),99.2% (active),99% (active),99% (active),99.3% (active),99% (active),99% (active),99.5% (active)
[Cl][Hg][c]1ccco1,99% (active),99% (active),99.5% (active),100% (active),99% (active),99.5% (active),100% (active),100% (active),99.7% (active),99% (active),99% (active),99% (active),100% (active),100% (active),99.4% (active),99% (active),99% (active),99.2% (active)
CC1=C/C(=C2/N=C(N(C)C)SS2)C(C)=N1,11%,78% (active),13.2%,1%,48%,-0.9%,31%,88% (active),8.85%,9%,48%,15.4%,23%,66%,43.9%,5%,71% (active),16.7%
CCC[CH2][Sn]1([CH2]CCC)[O]C(=O)c2cccnc2[S]1,40%,95% (active),78.4% (active),38%,97% (active),78.3% (active),55%,97% (active),77% (active),31%,94% (active),62.5%,44%,97% (active),83.5% (active),51%,97% (active),79.8% (active)
CC(C)=N.[C-]#[O+].[C-]#[O+].[C-]#[O+].[C-]#[O+].[C-]#[O+].[W],30%,34%,-7.35%,15%,35%,-2.45%,26%,34%,-11.8%,36%,31%,0.7%,36%,47%,64.5%,45%,43%,-13.1%
CCOC(=O)NP(=O)(NNc1ccccc1)NNc1ccccc1,79% (active),98% (active),100% (active),82% (active),96% (active),98.8% (active),92% (active),98% (active),98.8% (active),84% (active),99% (active),98.2% (active),93% (active),98% (active),98.8% (active),92% (active),98% (active),98.2% (active)
CC(C)c1cc([N+](=O)[O-])cc([N+](=O)[O-])c1O,9%,88% (active),82.4% (active),-20%,90% (active),62.1%,1%,87% (active),86.1% (active),8%,82% (active),58%,-4%,85% (active),55.5%,6%,90% (active),80.7% (active)
O=[N+]([O-])/C=C/c1ccccc1Cl,91% (active),98% (active),90.8% (active),99% (active),99% (active),92.8% (active),67%,98% (active),93.3% (active),68%,98% (active),92.2% (active),98% (active),99% (active),91% (active),99% (active),99% (active),91.2% (active)
CNP(=O)(Oc1cc(Cl)c(Cl)cc1Cl)N1CCN(c2ccccc2)CC1 (configuration not stated),12%,81% (active),98.8% (active),36%,48%,98% (active),8%,72% (active),98% (active),25%,53%,97.8% (active),11%,86% (active),97.5% (active),-5%,91% (active),97.4% (active)
CN(C=O)NC(=O)N(CCCl)N=O,19%,21%,55.2%,13%,1%,62.5%,22%,21%,-13.2%,23%,16%,11.2%,12%,4%,-9.1%,16%,23%,-11.4%
CCCCCCCCCC(=O)[O][Hg][c]1ccccc1,99% (active),99% (active),71.5% (active),100% (active),99% (active),99.7% (active),99% (active),100% (active),99.5% (active),99% (active),99% (active),99.4% (active),99% (active),98% (active),99.3% (active),99% (active),99% (active),99.1% (active)
CCOP(=O)(OCC)/C(C#N)=C/c1cccc(F)c1,-9%,45%,73.8% (active),-11%,23%,59.3%,-2%,36%,64.8%,17%,33%,25.4%,-12%,56%,51.1%,-1%,69%,68.9%
ClCCN(Cc1ccccc1)CC1COc2ccccc2O1 (configuration not stated),10%,72% (active),91.2% (active),-1%,79% (active),92.1% (active),7%,95% (active),90.5% (active),-2%,34%,82.7% (active),11%,90% (active),97.3% (active),15%,94% (active),97.3% (active)
N#C[S-].[La+3].c1cnc2c(c1)ccc1cccnc12.c1cnc2c(c1)ccc1cccnc12.c1cnc2c(c1)ccc1cccnc12,97% (active),98% (active),91.9% (active),99% (active),99% (active),94.4% (active),99% (active),99% (active),93.5% (active),95% (active),98% (active),92.7% (active),99% (active),99% (active),92.1% (active),98% (active),98% (active),91.3% (active)
O=C1CC2CCCC(C1)N2Cc1ccccc1,2%,26%,71.5% (active),4%,28%,-6.1%,15%,47%,62.5%,-69%,47%,37.5%,-2%,25%,34.9%,7%,24%,51.7%
